Among all 60,000 compounds or so, about 65 (0.1%) were called active. The sample holds actives, similar compounds and a random draw of the others, so the mix is not that of the screen. Calls come from the whole dose curve; as a rule, active = well fitted inhibition curve with a large enough effect; inconclusive = small, poorly fitted or top-dose-only effect; inactive = no such curve, though single readings can be large or run the other way. Non-standard residues stand in square brackets, D forms with d. Residues, ends and D or L forms follow the SMILES beside them. ξ: configuration not given here. ξV = CC(C)C(N)C(=O)O
biological target: Ubiquitin carboxyl-terminal hydrolase 2 (Homo sapiens) (UniProt O75604); assay: qHTS Assay for Inhibitors of Ubiquitin-specific Protease USP2a; details: USP2a enzymatic assay; Potency: qHTS inhibition; series mostly up to 38.3 µM; activity change, negative = inhibition: at the top concentration; note: nearly all actives have a fitted effect of over 60% in size
Sequence (O75604 whole entry, looked up): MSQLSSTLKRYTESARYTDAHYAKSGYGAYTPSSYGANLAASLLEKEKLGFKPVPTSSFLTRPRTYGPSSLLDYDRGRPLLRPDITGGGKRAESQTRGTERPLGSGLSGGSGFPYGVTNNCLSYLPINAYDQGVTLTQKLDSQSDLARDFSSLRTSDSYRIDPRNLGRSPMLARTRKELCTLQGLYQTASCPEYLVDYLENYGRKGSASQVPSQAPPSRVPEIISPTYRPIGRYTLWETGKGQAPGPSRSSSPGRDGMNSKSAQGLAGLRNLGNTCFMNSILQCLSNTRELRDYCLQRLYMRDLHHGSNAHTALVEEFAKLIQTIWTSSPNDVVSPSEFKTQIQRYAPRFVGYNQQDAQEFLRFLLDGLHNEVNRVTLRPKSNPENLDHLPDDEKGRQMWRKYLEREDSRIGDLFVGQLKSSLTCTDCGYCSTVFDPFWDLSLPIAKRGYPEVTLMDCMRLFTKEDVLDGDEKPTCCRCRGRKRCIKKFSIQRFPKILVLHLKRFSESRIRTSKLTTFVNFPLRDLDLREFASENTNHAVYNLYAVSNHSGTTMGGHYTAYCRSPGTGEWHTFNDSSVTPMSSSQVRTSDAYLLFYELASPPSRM
Source text: NIH Molecular Libraries Screening Centers Network [MLSCN]
NIH Chemical Genomics Center [NCGC]
PI Name: Nicholson, Ben. Progenra Inc, Malvern, PA
Homeostasis of cellular proteins is maintained through a combination of synthesis and degradation. The pathway that accounts for the majority of protein degradation is the ubiquitin-proteasomal pathway. Ubiquitin (Ub) is highly conserved in all cells and the generation of a multi-Ub chain typically targets proteins for degradation by the proteasome. However, ubiquitination is highly reversible and dynamic. Deubiquitination, the reverse process, is catalyzed through the action of enzymes referred to as isopeptidases or deubiquitinating enzymes (DUBs). This group of enzymes is collectively responsible for maintaining adequate pools of free ubiquitin and regulating the ubiquitination status of cellular proteins. The class of DUBs referred to as the ubiquitin-specific proteases (USP) family functions endoproteolytically to cleave Ub chains from a wide range of protein substrates. USP2a deubiquitinates fatty acid synthase (FASN) which has recently been identified as an emerging oncology target. To identify inhibitors of USP2a a cell-free assay was employed.
The reporter enzyme chosen is phospholipase A2 (PLA2), which has an absolute requirement for a free amino terminus. Thus, fusion of a UBL to the N-terminus of PLA2 inactivates PLA2. When the UBL-PLA2 reporter enzyme is cleaved by USP2, the activated reporter can subsequently act on its substrate, which is the commercially available NBD C6-HPC (Invitrogen). Thus, this coupled assay gives a fluorescent read-out, which is generated through the cleavage of the PLA2 reporter enzyme. The assay, developed by Progenra, Inc. uses Ub-PLA2 and USP2a at near equal and low (nM) amounts and has been licensed for sale by LifeSensors, Inc. as the Ub-IsoPro1 kit.
NCGC Assay Protocol Summary:
The assay buffer, prepared fresh at the day of the assay, contains 20mM Tris-HCl pH 8.0, 2mM CaCl2, 2mM beta-Mercaptoethanol, 0.1% DMSO. 3ul of 40nM (20nM final) USP2 core, which is stored on ice, is dispensed into a medium-binding black solid Kalypsys 1,536 well plate using the Kalypsys dispenser. The assay plate is then pinned with 23nL compound with the Kalypsys pintool in columns 5-48. The controls are pinned as follows: column 1&2 two-fold dilutions of 2M NEM in duplicate; column 3 DMSO; column 4 2M NEM (final concentration 38.2mM). The assay plate is incubated at RT for 30min. Subsequently, 3uL of 40nM (20nM final) Ub-PLA2 and 40uM (20uM final) NBD C6-HPC (stored on ice and protected from light) were dispensed into the plate using the Kalypsys dispenser. Plates were read immediately (0 Hour) on an Envision (Perkin Elmer) plate reader using the following wavelengths Ex 460nm /Em 535nm. Then, the assay plates were incubated for 2.5 hours and read again on the Envision using the same settings
Data were normalized to the to AC100 inhibition (NEM). Concentration-response curves were fitted to the normalized data and the concentration-response curves were then classified based on curve quality (r2), response magnitude and degree of measured activity. The time zero reading was used to flag fluorescence artifacts.
Keywords: ubiquitination, deubiquitination, proteases, profluorescent, MLSMR, MLSCN, NIH Roadmap, qHTS, NCGC

Activity change, negative = inhibition, inactive:
CC(C)(C)c1ccc(C(=O)CSc2ncn[nH]2)cc1 -4.94%, Cc1nnc(SCCCn2c(N3CCCCC3)nc3c2c(=O)[nH]c(=O)n3C)s1 1.5%, CS(=O)(=O)N1CCC2(CCN(c3ccncc3)CC2)CC1 -3.96%, COc1nc(Oc2ccc(=O)n(C)n2)nc(N(C)C)n1 0.801%, CCCc1[nH]nc2c1C(C1CC=CCC1)C(C#N)=C(N)O2 (stereo not drawn) 4.18%, COc1cccc(C(CC(=O)NCCN2CCOCC2)NS(=O)(=O)c2ccc(C)cc2)c1OC (stereo not drawn) 4.84%, Nc1nc2c(nc(Cl)n2C2OC(CO)C(O)C2O)c(=O)[nH]1 (stereo not drawn) -13.1%, CC(=O)Nc1ccc(S(=O)(=O)N2CCSCC2)cc1 -7.08%, O=C(C1=C(O)C(=O)N(Cc2ccccc2)C1c1cccnc1)c1ccco1 (stereo not drawn) -8.78%, N#CC1=C(N)Oc2cc(O)ccc2C1C1CCCCC1 (stereo not drawn) -16.2%, COC(=O)c1cccc(NC(=O)CN2CCC(NC(=O)c3cc(OC)c(OC)c(OC)c3)CC2)c1 20.6%, CC(=O)NC(C(=O)NCC(N)=O)C(C)C (stereo not drawn) (Ac-[ξV]-Gly-NH2) -3.58%, Cc1nnc(SCc2cc(=O)[nH]c(N3CCN(Cc4ccccc4)CC3)n2)s1 18.7%, COc1cc(OC)c2c(c1Cl)OC1(C2=O)C(O)=CC(=O)CC1C (stereo not drawn) 7.89%, c1csc(-c2cn3c(n2)SCC3)c1 15.3%, CCOC(=O)N1CCN(C(=O)COc2ccc(Br)cc2)CC1 10.7% [at 7.66 µM], CCCCN(C)Cc1c(C)[nH]c2ccc(Cl)cc2c1=O -9.81%, O=C(Nc1ccc2c(c1)OCO2)C1CC(c2c(F)cccc2Cl)=NO1 (stereo not drawn) -8.71%, O=C(c1ccc(=O)[nH]c1)N(Cc1ccco1)C1(C(=O)NC2CCCCC2)CCCCC1 10.6%, CCCS(=O)(=O)N1CCCC(C(=O)NCCN2CCCCC2C)C1 (stereo not drawn) -14%, COc1ccc(N(C(=O)c2cccnc2)S(=O)(=O)c2ccc3c(c2)n(C)c(=O)n3C)cc1 2.22%, COc1c2c(cc3occ(-c4ccc5c(c4)OCO5)c(=O)c13)OC(C)(C)C=C2 -26.3%, Cc1cccc2c3c(ccc12)C1=C(C(=O)C3=O)C(C)CO1 (stereo not drawn) 24.5%, COC(=O)N1CCC[C@@]2(CCN(C(=O)NC(C)C)C2)C1 6.83%, COC(=O)c1cccc(NC(=O)CSc2nc(C)cc(=O)[nH]2)c1 -2.63%, CCOC(=O)C1CCN(C(=O)Cc2c(C(=O)O)[nH]c3ccccc23)CC1 -3.9%, O=C1C2(c3ccccc3)CN(CCCO)CC1(c1ccccc1)CN(CCCO)C2 -3%, CC(=O)OCC(=O)C1CCC2C3CCC4=CC(=O)CC[C@@]4(C)C3CC[C@]12C (stereo partly drawn) -3.21%, Cc1cccc(CC(=O)Nc2c3c(nn2-c2cccc(Cl)c2)CS(=O)C3)c1 (stereo not drawn) 7.15%, Cc1oc(-c2ccccc2F)nc1CS(=O)(=O)CC(=O)NCCCN(C)C1CCCCC1 7.36%, Cc1cccc(-n2ncc3c(N4CCc5ccccc54)ncnc32)c1 2.95%, C/C(=C\C(=O)c1ccc(Br)cc1)N1CCCCC1 41.4%, O=C(NCCCN1CCCCCC1)C1CC(=O)N(C2CCCC2)C1 (stereo not drawn) 4.66%, CC1O[C@@H](Oc2c(-c3ccc(O)c(O)c3)oc3cc(O)cc(O)c3c2=O)C(O)C(O)C1O (stereo partly drawn) -9.94%, CSc1ccc(S(=O)(=O)Nc2cccc(F)c2)cc1 4.55%, CCC(=O)N1c2ccc(S(=O)(=O)CCC(=O)N3CCN(c4ccccc4)CC3)cc2CC1C (stereo not drawn) 9.9%, O=C(Cn1c(=O)sc2ccccc21)Nc1ccc2c(c1)OCCO2 7.89%, O=C1OC(C(O)CO)C(O)=C1O (stereo not drawn) -9.98%, CC(=O)OCC(=O)[C@@]1(O)CCC2C3CCC4=CC(=O)CC[C@@]4(C)[C@]3(F)C(O)C[C@]21C (stereo partly drawn) 8.49%, CC(C)C1=CC2=CC[C@@H]3[C@](C)(CO)CCC[C@]3(C)C2CC1 (stereo partly drawn) 4.02%, Cc1cc(=O)[nH]c(=S)[nH]1 -1.68%, CCOC(=O)c1cc2c(n(-c3ccc(C)cc3)c1=O)CCCC2=O 0.672%, COCCCN1C(=O)C(=O)/C(=C(/O)c2ccc3c(c2)CC(C)O3)C1c1cccnc1 (stereo not drawn) 1.42%, O=C(NCc1cccnc1)c1cn(-c2ccccc2)nc1-c1cccs1 28.9%, CC(C)(O)CCC(O)[C@@](C)(O)C1CC[C@]2(O)C3=CC(=O)C4CC(O)C(O)C[C@]4(C)C3CC[C@]12C (stereo partly drawn) -9.42%, CC(=O)NS(=O)(=O)c1ccccc1 2.74%, COC(=O)Nc1ncc(CN2C(=O)c3ccccc3C2=O)s1 12%, CCCn1c(=O)c2ccccc2n2c(SCC(=O)/C(C#N)=C(\C)N)nnc12 5.46%, Cc1ccc2nc(-c3ccc(SCC(=O)Nc4cc(C)on4)nc3)[nH]c2c1 33.2%, CCN(CC)CCNC(=O)Cn1cnc2sc(C)c(S(=O)(=O)N3CCOCC3)c2c1=O -2.24%, COc1c(C(C)C)oc2cc3oc(=O)ccc3cc12 1.16%, C=C1C(=O)C23C(O)C1CCC2[C@]12COC3(O)C(O)C1C(C)(C)CC[C@H]2O (stereo partly drawn) 37.5%, Nc1ncnc2c1ncn2C1CC(O)C(CO)O1 (stereo not drawn) -5.52%

From PubChem BioAssay AID927 (National Center for Advancing Translational Sciences (NCATS), 2007)
